# Assay outcomes deposited in PubChem BioAssay by NMMLSC.
# A selection: hits, their analogues and other compounds. The true share with any hit is near 0.89%.
# LAP4 TOR yeast – modulators of TOR pathway LAP4-GFP in S. cerevisiae. S. cerevisiae LAP4-GFP multiplex, flow cytometry GFP, 3 h; median GFP as percent of DMSO wells. AID 2023. GFP response vs DMSO, % at 10 µM. 320,000 compounds, 0.34% hits;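 active = GFP response vs DMSO above a set limit, about the screen mean plus 3 SD, cut at about 150% in these data; inconclusive = under 70 cell events counted for the yeast strain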
# MEP2-GFP yeast – yeast TOR pathway MEP2-GFP modulation | S. cerevisiae MEP2-GFP strain, flow cytometry GFP, 3 h; 100% = DMSO control level | GFP response vs DMSO, % at 10 µM | 330,000 compounds, 0.51% hits | AID 2016;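 active = GFP response versus DMSO above a set limit, roughly screen mean plus 3 SD, cut at about 180% in these data; inconclusive = fewer than 70 cells counted for a yeast strain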;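 also: median GFP fluorescence of the barcode-gated MEP2-GFP cells per well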
# CIT2-GFP yeast – alters CIT2-GFP fluorescence in TOR pathway yeast screen. GFP response vs DMSO, % at 10 µM. AID 2029. S. cerevisiae CIT2-GFP strain, flow cytometry, 3 h; 100 means same as DMSO wells. 320,000 compounds, 0.065% hits;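 active = GFP response relative to DMSO above a set limit, near the screen mean plus 3 SD, cut at about 150% in these data; inconclusive = Fewer than 70 cells measured for a yeast strain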;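 also: ratio of well median GFP fluorescence to mean of DMSO wells on the plate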
# RPL19A-GFP yeast – yeast TOR pathway RPL19A-GFP modulation. S. cerevisiae RPL19A-GFP strain, flow cytometry, 3 h; stronger effect = lower value. percent response vs DMSO, % at 10 µM. 330,000 compounds, 0.3% hits. AID 2025;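 active = percent response vs DMSO below 50%; inconclusive = fewer than 70 events counted for the yeast strain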;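 also: median channel GFP fluorescence of the barcoded RPL19A-GFP strain; ratio of sample median GFP to plate DMSO average so 100% = DMSO; lower means less RPL19A-GFP as with rapamycin TOR inhibition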
# AGP1 TOR yeast – yeast TOR pathway AGP1-GFP modulation; S. cerevisiae AGP1-GFP multiplex flow cytometry, 3 h; GFP as percent of DMSO wells; GFP response vs DMSO, % at 10 µM; 320,000 compounds, 0.02% hits;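 active = GFP response relative to DMSO above a set limit, near screen average plus 3 SD, cut at about 150% in these data; inconclusive = fewer than 70 cells counted for the yeast strain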;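 also: median GFP channel fluorescence of the gated AGP1 strain per well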
# Active calls of the source: *; ? = inconclusive; nt = not tested or not shown; + = active, no number; [ ] = another dose, or the depositor's remark.
SMILES,LAP4 TOR yeast,MEP2-GFP yeast,CIT2-GFP yeast,RPL19A-GFP yeast,AGP1 TOR yeast
NCCSc1c(-c2ccc(F)cc2)[nH]c2ccccc12,100.9,616.4*[may fluoresce violet],?,73.8,24.5
COC(=O)c1cc(CNC(=O)Cc2ccsc2)ccc1OC,96.9,298.4*[may fluoresce violet],?,59.0,83.8
NC(=O)CSc1oc(-c2ccco2)nc1S(=O)(=O)c1ccccc1,96.5,92.9,100.9,107.6,101.6
CN1CCN(NC(=S)Nc2ccc(OC(F)F)cc2)CC1,90.5,91.7,99.9,94.8,97.5
O=C1c2cccc3cccc(c23)C(=O)N1OS(=O)(=O)c1ccccc1,94.5,263.1*[may fluoresce violet],?,50.3,nt
C#CCOCCOCCOCCNc1nc(N2CCN(C(=O)CCCCCCCCCCNC(=O)[C@H](CCCCN)n3cc(CCO)nn3)CC2)nc(N2CCN(C(=O)CCCCCCCCCCNC(=O)[C@H](CCCCN)n3cc(CCCC(=O)O)nn3)CC2)n1,133.8,86.8,80.2,90.2,83.6
CCCc1cc(=O)oc2cc(C)cc(OCC(=O)Nc3ccc(CN4CCOCC4)cc3)c12,60.6,271.3*[may fluoresce violet],?,27.8*[may fluoresce violet],?
O=C(NC(=S)NNC(=O)c1ccco1)c1ccc(F)cc1,?,?,?,8.6*[may fluoresce violet],?
O=C1CC(c2ccccc2)c2cc(O)ccc2O1 (configuration not stated),100.6,103.1,108.2,103.9,101.4
Cc1ccc2nc(CCl)[n+]([O-])c(-c3ccccc3)c2c1,104.2,112.5,99.6,96.5,100.2
O=C1ON=C(c2ccccc2)/C1=C/c1ccc(O)cc1,115.7,94.7,112.9,100.2,89.8
O=c1[nH]c(CN(CCO)CCO)nc2c1C1(CCCCC1)Cc1ccccc1-2,86.2,288.8*[may fluoresce violet],?,42.3*[may fluoresce violet],nt
Cc1[nH][nH]c(=O)c1C(c1ccc(-c2ccc(F)cc2)o1)c1c(C)[nH][nH]c1=O,100.1,106.5,97.7,107.3,97.7
COc1ccc(NC(=O)Cc2ccsc2)c(OC)c1,80.8,342.7*[may fluoresce violet],?,46.4*[may fluoresce violet],?
COc1cccc(-n2nnnc2SCC(=O)Nc2ccccc2OC)c1,97.1,96.8,99.8,97.6,98.4
COCCSc1nnc(NC(=O)c2ccc(OC)c([N+](=O)[O-])c2)s1,102.8,100.7,102.2,100.7,102.7
CCN1/C(=C/c2ccc3cc(C)ccc3[n+]2CC)Sc2ccccc21,604.9*[may fluoresce green],+[may fluoresce green],+[may fluoresce green],321.2,238.0*[may fluoresce green]
COc1ccccc1C1C2=C(CCCC2=O)N(CC(=O)O)C2=C1C(=O)CCC2,57.7,257.0*[may fluoresce violet],?,13.9*[may fluoresce violet],?
COC(=O)c1ccc(CN2CCC(Oc3cccc(C(=O)N4CCOCC4)c3)CC2)cc1,98.4,106.4,105.0,104.1,101.1
COc1ccc(C(=O)N=C2SC3CS(=O)(=O)CC3N2Cc2ccc(F)cc2)cc1 (configuration not stated),98.1,106.2,99.4,105.5,103.6
O=C(Cn1cnc2ccccc2c1=O)c1cccs1,93.7,97.0,97.8,93.3,92.5
CC(C)c1ccc(OCC(=O)NNC(=S)NC(=O)C2CC2)cc1,154.1*[may fluoresce green],116.5,101.5,108.2,112.7
Nc1nc(NC2CCCCC2)nc(NCCO)c1[N+](=O)[O-],nt,104.5,98.4,99.8,103.7
CC1CC(O)(CC(O)(c2ccccc2)c2ccccc2)C(C)CN1C (configuration not stated),74.8,251.3*[may fluoresce violet],?,65.4,?
O=C(COC(=O)c1ccc2ccccc2n1)Nc1ncc(C(F)(F)F)cc1Cl,91.8,275.5*[may fluoresce violet],?,37.8*[may fluoresce violet],?
SMILES,LAP4 TOR yeast,MEP2-GFP yeast,CIT2-GFP yeast,RPL19A-GFP yeast,AGP1 TOR yeast
COc1ccc(C2=CC3=C(Br)C(=O)C(C)(OC(=O)C4CCCC4)C(=O)C3=CO2)cc1 (configuration not stated),128.5,137.5,?,38.6*[may fluoresce violet],10.6
Cn1c(=O)c2c(ncn2CCOc2ccc(F)cc2)n(C)c1=O,70.3,?,?,40.4*[may fluoresce violet],?
O=C(NC(=O)c1cc([N+](=O)[O-])ccc1Cl)C1=C(N2CCCC2)COC1=O,102.0,91.9,88.2,93.7,95.7
CCOc1ccc(N(CC(=O)OC)S(=O)(=O)c2ccc(OC)c(OC)c2)cc1,80.3,205.4*[may fluoresce violet],?,55.5,nt
Cn1ccnc1SCC(=O)c1ccc2ccccc2c1,143.8,102.8,?,49.1*[may fluoresce violet],24.6
Brc1ccc2c(c1)OCCOCCOc1cc(Br)ccc1OCCOCCOCCO2,219.2*,111.0,90.4,77.3,105.2
COc1ccc(C(CNC(=O)Cc2c(F)cccc2Cl)N2CCCCC2)cc1 (configuration not stated),75.8,299.2*[may fluoresce violet],?,95.9,19.3
COc1ccc(/C=N/Nc2nnc(C)n2N)cc1OC,95.7,108.4,109.2,102.0,104.1
CCc1ccc(CC2(O)CC(C)N(C)CC2C)cc1 (configuration not stated),104.2,101.6,99.8,102.5,102.1
Cc1ccc(C)c(OCc2cc(C(=O)NC(C)c3cnn(C)c3)no2)c1 (configuration not stated),81.8,124.3,?,25.4*[may fluoresce violet],?
CCOc1ccc(NC(=O)C/C(C)=N/NC(=O)COc2ccc(Br)cc2C)cc1,96.1,252.1*[may fluoresce violet],?,61.3,26.6
Cc1c(OC(C)C(=O)NCCN2CCOCC2)ccc2c(-c3ccccc3)cc(=O)oc12 (configuration not stated),102.2,107.8,101.4,108.3,105.8
CN1CCc2c(sc(/N=C/c3c[nH]c4ccccc34)c2C(N)=O)C1,nt,575.8*[may fluoresce violet],nt,69.3,nt
COc1ccc(C(=O)/C(=C/O)N=Nc2ccc(F)cc2)cc1,171.9*,99.3,77.2,93.8,96.1
COc1cc(/C=C/C(=O)O)ccc1O,90.4,96.2,91.6,89.2,89.4
CC1CN(c2nnnn2-c2ccccc2)CC(C)O1 (configuration not stated),95.1,187.8*,112.1,78.0,28.9
COc1cccc2cc(C(=O)N3CCN(C/C=C/c4ccccc4)CC3)c(=O)oc12,105.6,219.4*,62.7,81.4,88.8
Cc1ccc(NC(=O)c2ccc(=O)[nH]c2)cc1S(=O)(=O)N1CCCCCC1,98.9,103.0,103.7,100.2,103.3
O=C1C2=C(NC(=S)NC2c2ccc(Cl)cc2)NC(c2ccc(Cl)cc2)N1c1ccc(Cl)cc1 (configuration not stated),?,391.2*[may fluoresce violet],?,55.9,?
Cc1c(OC(C)C(=O)NCCCN2CCOCC2)ccc2c1oc(=O)c1ccccc12 (configuration not stated),91.5,162.4,?,26.5*[may fluoresce violet],?
CCOc1ccccc1-c1noc(CCC(=O)Nc2cccnc2)n1,88.1,222.6*,89.1,67.7,68.4
Cc1cc(NC2CCCCC2)nc(NCc2ccccc2)n1,103.0,114.3,115.0,111.5,108.4
O=C(/C(=C/O)N=Nc1ccc(Cl)cc1)c1ccncc1,202.8*,122.2,68.1,64.0,78.0
